According to PubChem BioAssay (NCI):
Where “and” joins values, the source holds several entries; their conditions need not be identical. Equal entries are not always repeated. The panel holds about 83,000 compounds, 20% with a hit somewhere; the sample as a whole holds those more often.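 Activity criterion: percent growth below 10, measured after cells in 96-well plates were exposed to a single compound concentration for 48 hours.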 Calls of active or inactive are those of the source.

Legend:
Assay in all cases: NCI-60 one-dose screen, 48 h (100 = growth as untreated, 0 = no growth, -100 = all killed)
SR leukemia = conditions: 10 µM unless noted
RPMI-8226 leukemia = conditions: 10 µM unless noted
OVCAR-8 ovarian = conditions: 10 µM unless noted
OVCAR-5 ovarian = conditions: 10 µM unless noted
OVCAR-4 ovarian = conditions: 10 µM unless noted
SK-OV-3 ovarian = conditions: 10 µM unless noted
IGROV1 ovarian = conditions: 10 µM unless noted
OVCAR-3 ovarian = conditions: 10 µM unless noted
HS 578T breast = conditions: 10 µM unless noted
NCI/ADR-RES ovarian = conditions: 10 µM unless noted
BT-549 breast = conditions: 10 µM unless noted
SW-620 colon = conditions: 10 µM unless noted
MCF7 breast = system: MCF7 breast
HCT-116 colon = conditions: 10 µM unless noted
HCC-2998 colon = conditions: 10 µM unless noted
KM12 colon = conditions: 10 µM unless noted
T-47D breast = conditions: 10 µM unless noted
MDA-MB-435 melanoma = conditions: 10 µM unless noted

Row | SMILES | growth (SR leukemia) | growth (RPMI-8226 leukemia) | growth (OVCAR-8 ovarian) | growth (OVCAR-5 ovarian) | growth (OVCAR-4 ovarian) | growth (SK-OV-3 ovarian) | growth (IGROV1 ovarian) | growth (OVCAR-3 ovarian) | growth (HS 578T breast) | growth (NCI/ADR-RES ovarian) | growth (BT-549 breast) | growth (SW-620 colon) | growth (MCF7 breast; 10 µM) | growth (MCF7 breast; 100 µM) | growth (HCT-116 colon) | growth (HCC-2998 colon) | growth (KM12 colon) | growth (T-47D breast) | growth (MDA-MB-435 melanoma) | growth (MCF7 breast; 10 µM unless noted)
1 | CC(C)(C)CC(N)=O | 102% (inactive) | 107% (inactive) | 97.7% (inactive) | 102% (inactive) | 100% (inactive) | 88.2% (inactive) | 112% (inactive) | 110% (inactive) | 106% (inactive) | 102% (inactive) | 75.3% (inactive) | 102% (inactive) | 85.9% (inactive) | 85.2% (inactive) and 8.62% (active) | 93.6% (inactive) | 106% (inactive) | 109% (inactive) | – | – | –
2 | CN(C)c1ccc2nc3ccc(=O)cc-3sc2c1 | 7.73% (active) and 17.9% (inactive) | 12.8% (inactive) and 13.8% (inactive) | 28.1% (inactive) and 6.61% (active) | 86.6% (inactive) and 88.5% (inactive) | – | 81.7% (inactive) and 93.7% (inactive) | 50.2% (inactive) and 57.1% (inactive) | -7.17% (active) and -6.79% (active) | 79.4% (inactive) and 79.2% (inactive) | 14.7% (inactive) and 46.2% (inactive) | 52.5% (inactive) and 47.1% (inactive) | 31.9% (inactive) and 47.4% (inactive) | – | – | 2.57% (active) and 9.4% (active) | 18.1% (inactive) and 39.7% (inactive) | 30.4% (inactive) and 32.8% (inactive) | 28% (inactive) and 38.8% (inactive) | 40.7% (inactive) and -65.2% (active) | -1.53% (active) and 1.73% (active)
3 | CCOc1ccc(N2C(N)=NC(N)=NC2(C)C)cc1 | 5.52% (active) and 92.7% (inactive) | -4.32% (active) and 90% (inactive) | 25.8% (inactive) and 91.2% (inactive) | 55.6% (inactive) and 100% (inactive) | – | 15.7% (inactive) and 80.1% (inactive) | 45.7% (inactive) and 80.8% (inactive) | -35.8% (active) and 107% (inactive) | 35.9% (inactive) and 96% (inactive) | 9.74% (active) and 101% (inactive) | 59.6% (inactive) and 83.4% (inactive) | 16.2% (inactive) and 75.8% (inactive) | – | – | 21.4% (inactive) and 63.1% (inactive) | 40.2% (inactive) and 112% (inactive) | 25.1% (inactive) and 95.6% (inactive) | 38% (inactive) and 86% (inactive) | -42.8% (active) and 82.7% (inactive) | 6.3% (active) and 88.3% (inactive)
4 | COc1ccc(-c2cc(-c3cccc(Cl)c3)c(C#N)c(=O)[nH]2)c(OC)c1 | 111% (inactive) | 68.3% (inactive) | 94.4% (inactive) | 99.1% (inactive) | – | 114% (inactive) | 92.1% (inactive) | 90.5% (inactive) | 74.4% (inactive) | 90.9% (inactive) | 85.9% (inactive) | 96.3% (inactive) | – | – | 96.9% (inactive) | 106% (inactive) | – | 97.8% (inactive) | 87.1% (inactive) | 88.7% (inactive)
5 | CC/C(=C(/c1ccc(Cl)cc1)c1ccc(OCCN2CCOCC2)cc1)c1ccccc1 | 85.1% (inactive) | 80.3% (inactive) | 91.6% (inactive) | 100% (inactive) | – | 116% (inactive) | 108% (inactive) | 96% (inactive) | 99.2% (inactive) | 103% (inactive) | 117% (inactive) | 83.7% (inactive) | – | – | 77.6% (inactive) | 99.8% (inactive) | 96.6% (inactive) | 71.7% (inactive) | 94.8% (inactive) | 86.2% (inactive)
6 | Cc1ccc(-c2nc3nc(-c4ccccc4)nc(N4CCCNCC4)c3o2)cc1 | -49.7% (active) | -55% (active) | -48.4% (active) | -32.4% (active) | – | 79.9% (inactive) | -73.8% (active) | -81.7% (active) | -18.1% (active) | -29.8% (active) | 18% (inactive) | -57.5% (active) | – | – | – | -74.9% (active) | – | -45% (active) | -83.1% (active) | -78.4% (active)
7 | CC1=CC=C(NC(=O)/C=C/c2ccccc2)CC1Nc1nccc(-c2cccnc2)n1 (stereo not drawn) | 15.3% (inactive) | 17.2% (inactive) | 61% (inactive) | 96.8% (inactive) | – | 57.6% (inactive) | 54.7% (inactive) | 19.9% (inactive) | 44.5% (inactive) | 47.6% (inactive) | 74.5% (inactive) | 27% (inactive) | – | – | 14.5% (inactive) | 70.5% (inactive) | 26.4% (inactive) | 48.1% (inactive) | -48.5% (active) | 18% (inactive)
8 | CC[C@]12CN3CCc4c([nH]c5ccccc45)[C@@](C(=O)OC)(c4cc5c(cc4OC)N(C)[C@H]4[C@@](O)(C(=O)OC)[C@H](OC(C)=O)[C@]6(CC)C=CCN7CC[C@]54[C@@H]76)CC(C3)[C@H]1O2 (stereo partly drawn) | 14.4% (inactive) | 20.5% (inactive) | 7.27% (active) | 49% (inactive) | 28% (inactive) | 22.1% (inactive) | – | -60.4% (active) | -25.1% (active) | 82% (inactive) | -26% (active) | 17.1% (inactive) | 15.7% (inactive) | 35.1% (inactive) and -19% (active) | 0.479% (active) | -14.6% (active) | -17.6% (active) | 54.8% (inactive) | -43.8% (active) | –
9 | COC(=O)c1nc(-c2ccccc2)oc1S(=O)(=O)N(C)CCO | 8.68% (active) | 42.4% (inactive) | 85.6% (inactive) | 82.5% (inactive) | – | 89.8% (inactive) | 69.2% (inactive) | 34.7% (inactive) | 99.5% (inactive) | 97.2% (inactive) | 72.5% (inactive) | 40.4% (inactive) | – | – | 46.7% (inactive) | 99.4% (inactive) | 89.4% (inactive) | 44.5% (inactive) | 60.9% (inactive) | 47.8% (inactive)
10 | O=C(NNc1ccccc1)C1CCCN1 (stereo not drawn) | 105% (inactive) | 78.7% (inactive) | 86.7% (inactive) | 69.7% (inactive) | – | 80.6% (inactive) | 75.1% (inactive) | 88.8% (inactive) | 93% (inactive) | 84.1% (inactive) | 104% (inactive) | 68.2% (inactive) | – | – | 78.8% (inactive) | 82.2% (inactive) | 31.9% (inactive) | 55.6% (inactive) | 37.1% (inactive) | 76.4% (inactive)
11 | C#Cc1cc(C(=O)Nc2ccc(CN3CCN(C)CC3)c(C(F)(F)F)c2)ccc1C | 58.7% (inactive) | 59.5% (inactive) | 77.4% (inactive) | 74.6% (inactive) | – | 93.2% (inactive) | 75.7% (inactive) | 86.4% (inactive) | 64.7% (inactive) | 82.2% (inactive) | 101% (inactive) | 81.3% (inactive) | – | – | 47.8% (inactive) | 90.2% (inactive) | 70.3% (inactive) | 79% (inactive) | 28.1% (inactive) | 70.1% (inactive)
12 | CC(=O)Nc1c(I)c(NC(C)=O)c(I)c(C(=O)O)c1I | 86.7% (inactive) and 80.5% (inactive) | 106% (inactive) and 112% (inactive) | 101% (inactive) and 96.3% (inactive) | 102% (inactive) and 108% (inactive) | 90.4% (inactive) | 105% (inactive) and 110% (inactive) | 108% (inactive) | 111% (inactive) and 116% (inactive) | 105% (inactive) and 171% (inactive) | 106% (inactive) and 109% (inactive) | 101% (inactive) and 97.9% (inactive) | 102% (inactive) and 117% (inactive) | – | – | – | 106% (inactive) | 104% (inactive) and 123% (inactive) | – | – | 98.6% (inactive) and 96.9% (inactive)
13 | CCOC(=O)c1nnn(Cc2cc(=O)oc3c2ccc2ccccc23)c1C | 97.6% (inactive) | 103% (inactive) | 98.1% (inactive) | 102% (inactive) | – | 104% (inactive) | 110% (inactive) | 103% (inactive) | 100% (inactive) | 108% (inactive) | 108% (inactive) | – | – | – | 89.3% (inactive) | 106% (inactive) | 104% (inactive) | 93.9% (inactive) | 105% (inactive) | 92% (inactive)
14 | C=C1CCC2C3(C)COC(c4ccc(NC(C)=O)cc4)OC3CCC2(C)C1C/C=C1/C(=O)OCC1O (stereo not drawn) | 25.2% (inactive) | 6.14% (active) | 44.7% (inactive) | 74.9% (inactive) | – | 79.6% (inactive) | 84.4% (inactive) | 76.2% (inactive) | 54% (inactive) | 36.1% (inactive) | 59.8% (inactive) | 77.3% (inactive) | – | – | – | 59.1% (inactive) | 51.7% (inactive) | 29.4% (inactive) | 60.5% (inactive) | 42.5% (inactive)
15 | CCOC(=O)c1c(-c2ccc(C)cc2)c(C#N)c(=O)n(-c2cccc(C(F)(F)F)c2)c1N | 102% (inactive) | 104% (inactive) | 103% (inactive) | 93% (inactive) | – | 108% (inactive) | 107% (inactive) | 106% (inactive) | 105% (inactive) | 109% (inactive) | 113% (inactive) | 101% (inactive) | – | – | – | – | 100% (inactive) | 99.9% (inactive) | 102% (inactive) | 94% (inactive)
16 | NC(=O)c1c(NC(=O)/C=C/c2cccs2)sc2c1CCC(=O)C2 | 11.2% (inactive) | -9.58% (active) | 20.2% (inactive) | 79.3% (inactive) | 14.2% (inactive) | 94.7% (inactive) | 24.4% (inactive) | 13.8% (inactive) | 26.7% (inactive) | 52.4% (inactive) | 20.1% (inactive) | 15.1% (inactive) | – | – | 8.1% (active) | 85.2% (inactive) | 14.8% (inactive) | – | – | 14.1% (inactive)
